About 540 (0.36%) of roughly 150,000 compounds showed an effect of 50% or more. The list comes from a sample in which strong results are over-represented; it also holds similar structures and randomly drawn compounds.

The experiment relates to Plasmodium falciparum. Kind of experiment: Primary screen in NF54 nanoGlo assay, in single point, at 2uM, 72h; a lower Z score goes with more inhibition. In kind it is functional, Erythrocyte. The conditions noted are these: timepoint 72 hour.
Consider `CN1CCC(N2CCC(NC(=O)c3ccncn3)CC2)CC1`, for which the “% Inhibition” value is reported as -17% and the Z score stood at 2.56.
Consider `Cc1ccc(-c2cc(C(=O)NC3CCN(C4CCN(C)CC4)CC3)n[nH]2)cc1C`, for which the “% Inhibition” value worked out at 95% and the Z score was -16.77.
Consider `Cc1ccc(-c2cc(C(=O)N[C@H]3CCCN(C4CCN(C)CC4)C3)n[nH]2)s1`, for which the “% Inhibition” value worked out at 5% and the Z score was -0.79.
For the compound `CCc1oc2ccccc2c1CNC[C@H](O)c1ccc(Cl)cc1`, the “% Inhibition” value stood at 98% and the Z score is -19.37.
In the case of `Cn1cc(CNC[C@H](O)c2ccc(F)c(F)c2)c(-c2cc3ccccc3o2)n1`, the “% Inhibition” value came to 19% and the Z score is on record as -3.4.
For `CN([C@@H](c1ccccc1)c1ccccc1Br)S(=O)(=O)c1c[nH]c2ncccc12`, the “% Inhibition” value turned out to be 60% and the Z score is given as -11.93.
On to `C[C@](O)(CNS(=O)(=O)c1c[nH]c2ncccc12)C(c1ccccc1)c1ccccc1`, for which the “% Inhibition” value was 4% and the Z score was -0.63.
Turning to `Cc1ccc2[nH]cc(-c3cc(N4CCCCC4)ncn3)c2c1`, the “% Inhibition” value came out at 11% and the Z score is recorded as -2.17.
With `C[C@@H](c1cccc(-c2cc(N3CCOCC3)nc(N)n2)c1)N1CCCC1`, the “% Inhibition” value is -1% and the Z score is 0.25.
Regarding `Cc1ccc2[nH]cc(-c3cc(N4CCOCC4)nc(N)n3)c2c1`, the “% Inhibition” value is reported as 52% and the Z score is listed as -10.41.
On to `NC(=O)c1ccc(CNC(=O)NCC[C@H](O)c2ccccc2)o1`, for which the “% Inhibition” value is -10% and the Z score came to 1.46.
For `CC(C)(O)C#Cc1ccc(CN(CC2CCN(C3CCCC3)CC2)C[C@H]2CCCO2)cc1`, the “% Inhibition” value is on record as -11% and the Z score came to 1.92.
The corresponding values for `CC(C)N1CCN(CCCN2CCN(C)C3(CCCCC3)C2)CC1` are 3% and -0.69.
Regarding `Cc1cc(N2CCC(N(C)Cc3ncc(-c4ccccc4C)o3)CC2)nc(C)n1`, the “% Inhibition” value is recorded as -3% and the Z score is 0.66.
`CN1CCC(Oc2ccc(NCc3ccc(N(C)C)nc3)cn2)CC1`: the “% Inhibition” value is given as -17% and the Z score came to 3.56.
As to `CN1CCC(Oc2ccc(NC(=O)c3cn4ccnc4s3)cn2)CC1`, the “% Inhibition” value amounted to 90% and the Z score was -15.87.
Taken in the same sequence, the figures for `CN1CCC(CNC2CC3CC(C2)N(C(=O)OC(C)(C)C)C3)CC1` (stereo not drawn) were 72% and -15.46.
The corresponding values for `COc1cc2nc(-c3cc(Cl)c(O)cc3C)nc(N)c2cc1OC` are 2% and -0.41.
Turning to `COc1cc2nc(-c3ccc(F)c4cccnc34)nc(N)c2cc1OC`, the “% Inhibition” value is on record as 96% and the Z score is -14.63.
Consider `COc1ccnc(CN2CC[C@H](Nc3ncccn3)C2)c1OC`, for which the “% Inhibition” value is -5% and the Z score was found to be 0.75.
As to `Cc1nc(C)c(C)c(N2CC(OCc3ccccc3)C2)n1`, the “% Inhibition” value is -11% and the Z score came out at 1.9.
Regarding `COc1ccc2nccc(N3CCC(O)CC3)c2c1`, the “% Inhibition” value amounted to 5% and the Z score is recorded as -0.83.
Regarding `CN1CCN(C[C@H]2CCCN(C(=O)c3ccnc4ccccc34)C2)CC1`, the “% Inhibition” value is listed as 5% and the Z score is given as -1.03.
On to `COCC1CCN(c2ccnc3cc(F)ccc23)CC1`, for which the “% Inhibition” value was 7% and the Z score is listed as -1.37.
With `CN1CCN(CC2CCN(c3ccnc4ccccc34)CC2)CC1`, the “% Inhibition” value was found to be 98% and the Z score was -16.96.
Taken in the same sequence, the figures for `COc1ccc2c(N3CC[C@H](CN4CCCC4)C3)ccnc2c1` were 91% and -15.93.
On to `CC1(N2CCC2)CCC(NC[C@H]2CCN(Cc3ccccc3)C2)CC1` (stereo partly drawn), for which the “% Inhibition” value is on record as 73% and the Z score is on record as -12.59.
Consider `c1ccc(CN2CCC[C@H](CNC3CCN(c4ccc5c(c4)OCO5)CC3)C2)cc1`, for which the “% Inhibition” value is reported as 14% and the Z score is -2.53.
The corresponding values for `CC(=O)N1CCC(CNC2CCC(C)(N3CCCC3)CC2)CC1` (stereo not drawn) are -10% and 1.74.
Turning to `Nc1ccnc2ccc(-c3ccc(C(=O)NCC4CCOCC4)cc3)cc12`, the “% Inhibition” value was found to be 83% and the Z score is -16.44.
Taken in the same sequence, the figures for `OC1CN(c2ccnc3ccccc23)CCC1N1CCN(c2ccccn2)CC1` (stereo not drawn) were -7% and 1.2.
For `CCCCN1CCC(NC(=O)c2c[nH]c3ncccc23)CC1`, the “% Inhibition” value is recorded as -8% and the Z score stood at 1.66.
On to `O=C(NC1CCN(CCOc2ccc(Cl)cc2)CC1)c1c[nH]c2ccncc2c1=O`, for which the “% Inhibition” value stood at 94% and the Z score is -14.22.
As for `CCCc1cc(NCC2(N3CCN(C)CC3)CCCCC2)n2nccc2n1`, the “% Inhibition” value is -3% and the Z score was 0.64.
For the compound `CNc1cc([C@H]2C[C@@H](NC3CC(C)(C)NC(C)(C)C3)C2)ncn1`, the “% Inhibition” value was 11% and the Z score is on record as -1.95.
For the compound `CNc1nc(N[C@H]2CCCN(Cc3ccc(Cl)cc3)C2)nc2c1CCC2`, the “% Inhibition” value is 49% and the Z score was -8.5.
As to `Cc1cc(N2CCC(NC3CCCC3Cc3ccc(F)cc3)CC2)nc(N)n1` (stereo not drawn), the “% Inhibition” value is reported as 96% and the Z score was -14.52.
With `Cc1cc(N2CCC(N(C)Cc3ccc4nsnc4c3)CC2)nc(N)n1`, the “% Inhibition” value is reported as 18% and the Z score was -3.91.
In the case of `Cc1cc(N2CCC(NCc3ccc(C(F)(F)F)cc3F)CC2)nc(N)n1`, the “% Inhibition” value is 10% and the Z score was -2.1.
As for `CN(C)c1ncc(CN2CCN(c3nsc4ccccc34)CC2)cn1`, the “% Inhibition” value amounted to 5% and the Z score is listed as -0.94.
Take `O=C(Nc1cnc2c(c1)COCC2)c1cc2c(OC(F)(F)F)cccc2[nH]1`: the “% Inhibition” value was 93% and the Z score is -14.17.
`CN(c1ccccc1)c1ccc(CN2CCN([C@H]3CCNC3)CC2)cc1`: the “% Inhibition” value came to 68% and the Z score is -13.59.
Turning to `Cc1ocnc1CNC[C@H](O)c1ccc(Cl)c(Cl)c1`, the “% Inhibition” value turned out to be 94% and the Z score was -18.67.
Consider `Cn1nc(C(=O)Nc2cnc(CC3CC3)nc2)cc1C(F)(F)F`, for which the “% Inhibition” value was 1% and the Z score is recorded as -0.26.
`CCC(=O)N1CC[C@H](Nc2cc(C)nc3ccccc23)C1`: the “% Inhibition” value is recorded as -8% and the Z score was found to be 1.36.
With `CCCN1CCC(Nc2cc(C)nc3ccccc23)CC1`, the “% Inhibition” value is on record as 58% and the Z score is -8.81.
On to `Cc1ccc2[nH]c(-c3cc4n(n3)CCN(c3ccnc(N)n3)C4)nc2c1C`, for which the “% Inhibition” value was determined as 84% and the Z score is reported as -16.64.
As to `CN1CCC(N(C)C[C@H](Nc2ncnc3ccccc23)c2ccccc2)CC1`, the “% Inhibition” value was 98% and the Z score is listed as -17.15.
As to `C[C@](O)(CN1CCC(NCc2ccccc2)CC1)C(F)(F)F`, the “% Inhibition” value is listed as -6% and the Z score came out at 0.96.
Turning to `COc1ccccc1N1CCN(C2CCN(c3ccc(C(=O)N[C@@H](C)c4ccccc4)cc3)CC2)CC1`, the “% Inhibition” value was -11% and the Z score amounted to 1.99.
For the compound `OC1(c2ccc(Cl)cc2)CCN(C[C@@H]2CCCN3CCCC[C@H]23)CC1`, the “% Inhibition” value was 82% and the Z score is -16.27.
On to `CC(CCO)CNc1nc(NCC(C)CCO)c2ccccc2n1` (stereo not drawn), for which the “% Inhibition” value is given as 1% and the Z score is on record as -0.17.
Consider `COCCNc1nc(N[C@@H](C)c2ccccc2)c2ccccc2n1`, for which the “% Inhibition” value is listed as 52% and the Z score is reported as -11.2.
Taken in the same sequence, the figures for `CCNc1nc(NCc2ccccc2)c2cn[nH]c2n1` were -6% and 1.21.

The % Inhibition is the change of the read-out against control, counted positive when it falls.

The record behind these values is ChEMBL document CHEMBL5308541, “MAIP: An Open-Source Tool to Enrich High-Throughput Screening Output and Identify Novel, Druglike Molecules with Antimalarial Activity” (ACS Med Chem Lett, 2023).
